Sampled rows, rich in hits. Any-hit rate of the full collection: about 1%.
VHR inh abs: blocks human VHR1 dual specificity phosphatase. inhibition, % at 13.3 µM. 290,000 compounds, 0.52% hits. recombinant VHR phosphatase, pNPP absorbance. P51452. AID 1654; in the data active = inhibition above about 50%
Target sequence (P51452 whole entry, looked up): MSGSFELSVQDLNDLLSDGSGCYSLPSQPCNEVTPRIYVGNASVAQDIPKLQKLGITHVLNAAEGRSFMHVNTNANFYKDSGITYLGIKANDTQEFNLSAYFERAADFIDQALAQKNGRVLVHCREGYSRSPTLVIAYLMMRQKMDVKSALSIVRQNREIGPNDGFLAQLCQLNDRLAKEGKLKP
Yp Topo-I inh: inhibitors of Yersinia pestis topoisomerase I | Y. pestis Topo-I cleavage product accumulation, plate reader | activity, % at 10 µM | 360,000 compounds, 0.064% hits; in the data active = activity above about 50%, passing the limit was not always enough
TcdB GH inh: inhibitors of Clostridioides difficile toxin B glycohydrolase; P18177; TcdB glycohydrolase enzymatic assay, plate reader; inhibition, % at 9.99 µM; 350,000 compounds, 0.24% hits; in the data active = inhibition above about 10%
MazF activator: increases E. coli MazEF RNase cleavage of RNA; AID 504720; P0AE70; activation, % at 20 µM; FAM/BHQ RNA-DNA oligo cleavage fluorescence, 5 h; 350,000 compounds, 0.32% hits; in the data active = activation above about 50%
Target sequence (P0AE70 whole entry, looked up): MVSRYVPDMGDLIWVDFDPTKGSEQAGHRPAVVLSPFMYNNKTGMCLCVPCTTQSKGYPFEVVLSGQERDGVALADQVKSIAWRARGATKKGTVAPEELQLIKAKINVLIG
FadD28 FP inh: blocks FadD28 binding to the bisubstrate probe. fluorescence polarization. 360,000 compounds, 0.22% hits. inhibition, % at 12.5 µM. AID 588549; in the data active = inhibition above about 8.5%, passing the limit was not always enough
BioA inh-1: BioA (M. tuberculosis) enzyme inhibition | purified M. tuberculosis BioA enzyme, plate reader | inhibition, % at 9.99 µM | 360,000 compounds, 0.096% hits; in the data active = inhibition above about 40%
BioA inh-2: Mtb BioA enzyme inhibition. shares compounds with BioA inh-1. purified BioA enzyme, plate reader, dose response. max activity, %. 310 tested, under 10 active. AID 651679;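 note: top concentration of the dilution series was 10 µM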
HepG2 tox 2: kills HepG2 cells; HepG2 cytotoxicity, plate reader; max activity, %; shares compounds with BioA inh-1; 310 tested, under 10 active
3T3 cytotox 5: cytotoxicity in NIH3T3 cells; shares compounds with BioA inh-1; plate reader; activity change, negative = cytotoxicity, % at 26 µM; 310 tested, under 10 active
Numbers stand for hits; i = inactive; nt = not tested or not shown. Unless noted, the rule behind the calls is not given here.

SMILES | VHR inh abs | Yp Topo-I inh | TcdB GH inh | MazF activator | FadD28 FP inh | BioA inh-1 | BioA inh-2 | HepG2 tox 2 | 3T3 cytotox 5
CN1C(=O)c2cc(NC(=O)C3CCOCC3)ccc2OC[C@@H]2O[C@H](CC(=O)NC3CCCC3)CC[C@@H]21 | nt | nt | i | nt | nt | i | nt | nt | nt
O=C(Nc1ncc2c(n1)CC(c1ccco1)CC2=O)c1ccco1 (stereo not given) | i | i | i | i | i | 53.7 | i | i | i
C/C=C/c1ccc2c(c1)O[C@@H](CN(C)C(=O)Nc1ccccc1)[C@H](C)CN([C@H](C)CO)S2(=O)=O | nt | nt | i | nt | nt | 42 | i | i | i
O=C(C[C@@H]1CC[C@@H](NC(=O)Nc2ccc(F)cc2)[C@@H](CO)O1)NCc1ccccn1 | nt | nt | i | nt | nt | i | nt | nt | nt
O=C(C[C@H]1C[C@@H]2c3cc(NC(=O)c4cccnc4)ccc3O[C@@H]2[C@@H](CO)O1)NCC(F)(F)F | nt | nt | i | nt | nt | 44 | i | i | i
COc1cc2c(cc1NC(=O)c1cccnc1)CCCC2 | i | i | nt | i | i | 55.9 | i | i | i
CCCCCC(O)CCCC(=O)O (stereo not given) | nt | i | i | i | i | i | nt | nt | nt
COc1ccc(C(=O)Nc2cccnc2)cc1OC | i | i | nt | i | i | 56.7 | i | i | i
Cc1ccc(S(=O)(=O)N2C(=O)CCC2C(=O)N2CCN(C)CC2)cc1 (stereo not given) | i | i | nt | i | i | i | nt | nt | nt
O=C(c1cccc(F)c1)N1CC[C@@H]2[C@@H](CO)Nc3ccc(-c4cccc(F)c4)cc3[C@@H]21 | nt | nt | nt | nt | nt | 98 | i | i | i
CCc1c(C(=O)NCCc2ccc(OC)c(OC)c2)[nH]c(C)c1C(C)=O | i | i | nt | i | i | 60 | i | i | i
CCOCCCNC(=O)CSc1nc2nc(C)c(Cc3ccccc3)c(C)n2n1 | i | i | i | i | i | 76 | i | i | i
CN1c2ccc(-c3cccc(F)c3)cc2[C@H]2[C@H](CCN2C(=O)C2CCOCC2)[C@H]1CO | nt | nt | i | nt | nt | 76 | i | i | i
COC(=O)C[C@@H]1CC[C@@H]2[C@H](COC[C@@H](O)CN2C(=O)Nc2ccccc2OC)O1 | nt | nt | i | nt | nt | i | nt | nt | nt
CC(=O)N1CCN(c2nnc(-c3ccc(C)cc3)c3ccccc23)CC1 | i | i | i | i | i | nt | nt | nt | nt
Cc1ccc(NCc2nnc(SCC(=O)N3CCc4ccccc43)n2C)cc1 | i | i | nt | i | i | 46.7 | i | i | i
O=C(C[C@@H]1C[C@H]2c3cc(NC(=O)c4cccnc4)ccc3O[C@H]2[C@@H](CO)O1)NCc1cc(F)ccc1F | nt | nt | i | nt | nt | 41 | i | i | i
CCC(=O)N1CC[C@@H]2[C@H]1c1cc(-c3cccc(F)c3)ccc1N(C)[C@@H]2CO | nt | nt | nt | nt | nt | 90 | i | i | i
COc1ccccc1NC1=NCC(=O)N1Cc1ccccc1 | i | i | nt | i | i | i | nt | nt | nt
O=C(NCC[C@@H]1CC[C@H](NC(=O)c2ccc3c(c2)OCO3)[C@H](CO)O1)Nc1ccc(Cl)cc1 | nt | nt | i | nt | nt | i | nt | nt | nt
COC(=O)c1ccccc1NC(=O)Cn1cnc2c(cnn2-c2ccc(C)c(C)c2)c1=O | nt | nt | nt | i | nt | nt | nt | nt | nt
COc1ccc(NC(=O)c2ccc(S(=O)(=O)N(C)C)cc2)cc1OC | i | i | nt | i | i | 43.3 | i | i | i
C[C@@H]1CN([C@@H](C)CO)C(=O)Cc2cc(NC(=O)Cn3cnnn3)ccc2O[C@H]1CN(C)Cc1ccc2c(c1)OCO2 | nt | nt | i | nt | nt | 56 | i | i | i
CC(C)NC(=O)N1CCCCN2[C@H](CO)[C@@H](c3ccc(C#Cc4ccccc4F)cc3)[C@H]2C1 | nt | nt | i | nt | nt | i | nt | nt | nt
CN1c2ccc(-c3cccc(F)c3)cc2[C@H]2[C@H](CCN2C(=O)C2CCOCC2)[C@@H]1CO | nt | nt | i | nt | nt | i | nt | nt | nt
SMILES | VHR inh abs | Yp Topo-I inh | TcdB GH inh | MazF activator | FadD28 FP inh | BioA inh-1 | BioA inh-2 | HepG2 tox 2 | 3T3 cytotox 5
Cn1nnc2cc(C(=O)Nc3cccnc3)ccc21 | i | i | nt | i | i | 54.9 | i | i | i
CCCNC(=O)Nc1ccc2c(c1)C(=O)N(C)C[C@H](OC)[C@H](C)CN(CCC)[C@H](C)CO2 | nt | nt | i | nt | nt | i | nt | nt | nt
COc1ccc(CN(C)C[C@H]2Oc3ccc(NC(=O)Cc4cn(C)c5ccccc45)cc3CC(=O)N([C@H](C)CO)C[C@@H]2C)cc1 | nt | nt | i | nt | nt | nt | nt | nt | nt
CO[C@@H]1CN(C)C(=O)c2ccc(NC(C)=O)cc2OC[C@H](C)N(C(=O)C2CCOCC2)C[C@H]1C | nt | nt | i | nt | nt | i | nt | nt | nt
CCCNC(=O)N(C)C[C@H]1Oc2cc(-c3cncnc3)ccc2S(=O)(=O)N([C@@H](C)CO)C[C@@H]1C | nt | nt | i | nt | nt | i | nt | nt | nt
O=C(Nc1ccc2snnc2c1)N1CCN(c2ccccc2)CC1 | i | i | nt | i | i | 75 | i | i | i
O=C(C1CC1)N1CC[C@@H]2[C@H]1c1cc(Br)ccc1N[C@@H]2CO | nt | nt | nt | nt | nt | 88 | i | i | i

Screening data from PubChem BioAssay.
